Unmarked numbers belong to inactive results. Inconclusive results are not listed. The source made the active and inactive calls. Unless noted, calls come from the whole dose curve; as a rule, active = well fitted curve in the direction sought with a large enough effect in the repeat runs; inconclusive = weak or mixed curves; inactive = no such curve, though single readings can be large; an effect the other way counts as inactive or inconclusive.

The nature of test [1]: qHTS assay to identify small molecule agonists of the TGF-beta/Smad signaling pathway - cell viability counter screen (AID 1346829). Note: top concentration of the series differs between compounds; nearly all actives have a fitted effect of over 45% in size. Summed up: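 Same-well cytotoxicity: CellTiter-Glo added after the 2 hr room-temperature beta-lactamase substrate step, luminescence measured 30 min later; cells had 5 hr of compound at 37 C.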
Test [2] in a line: qHTS assay to identify small molecule agonists of the TGF-beta/Smad signaling pathway (AID 1346859; active = well fitted activation curve with a large enough effect in the signal ratio in the repeat runs, not every such curve was filed as active; the % refers to the signal ratio; note: series mostly up to about 77 µM). The essentials: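 After overnight seeding, SBE-bla HEK 293T cells are dosed with compounds in DMSO and kept 5 hr at 37 C, 5% CO2. LiveBLAzer-type FRET substrate is then applied for 2 hr at room temperature.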
Test [3] deals with Thyrotropin-releasing hormone receptor (Homo sapiens) (UniProt P34981). The experiment in a line: qHTS assay to identify small molecule antagonists of the thyrotropin-releasing hormone receptor (TRHR) signaling pathway (AID 1346877; active = well fitted inhibition curve with a large enough effect in the repeat runs, not every such curve was filed as active; note: series mostly up to about 51 µM). The essentials:
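Overnight-plated (18 h, 37 °C) HEK293 cells expressing TRHR were dye-loaded 2 h, treated with compound, then stimulated with TRH at 1 nM final. Fluorescence intensity was captured every second for 3 min.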

Test [4] shares this target. The experiment in a line: qHTS assay to identify small molecule agonists of the thyrotropin-releasing hormone receptor (TRHR) signaling pathway (AID 1346891; calls by dose curve;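 note: HEK293 cells expressing TRHR with calcium dye readout; series mostly up to about 58 µM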). Summed up:
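Compounds were tested as agonists at 15 concentrations, in triplicate, on TRHR-Hek293 cells; calcium-sensitive dye fluorescence was recorded for 3 min following addition.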

Test [5] can be described thus: Caspase-3/7 induction in HepG2 cells by small molecules, qHTS assay (AID 1346978). Note: nearly all actives have a fitted effect of over 15% in size. The essentials: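 Wild-type HepG2 cells (2,000/well) were settled 5 h at 37 C, 5% CO2, then exposed to compounds in DMSO for 17 h. Caspase-3/7 activity was read by luminescence 30 min after adding Caspase-Glo 3/7 reagent at room temperature.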
The nature of test [6]: Caspase-3/7 induction in CHO-K1 cells by small molecules, qHTS cell viability counter screen (AID 1346979). Note: nearly all actives have a fitted effect of over 35% in size. The essentials:
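Viability readout by fluorescence (CellTiter-Fluor) on wild-type CHO-K1 cells exposed for 16hr at 37C and 5% CO2 to compounds delivered in DMSO; reagent incubated 1hr before reading.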

The nature of test [7]: Caspase-3/7 induction in CHO-K1 cells by small molecules, qHTS assay (AID 1346980). Note: nearly all actives have a fitted effect of over 15% in size. Summed up: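 Wild-type cells were seeded at 1,500 per well and settled 5 hr at 37 C, 5% CO2, then exposed to DMSO-dissolved compounds for 17 hr. Caspase-Glo 3/7 reagent was added, and luminescence was read after 30min at room temperature.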
Test [8] is described as follows: Caspase-3/7 induction in HepG2 cells by small molecules, qHTS cell viability counter screen (AID 1346981). Note: series mostly up to about 92 µM; nearly all actives have a fitted effect of over 30% in size. Summed up:
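Treatment of HepG2 cells with DMSO-delivered compounds ran 16 hr at 37 C following a 5-hr pre-incubation of 2,000 cells/well. CellTiter-Fluor fluorescence, read after 1 hr, served as the viability measure in a qHTS format.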

The target in test [9] is Nuclear receptor subfamily 1 group I member 2 (Homo sapiens) (UniProt O75469). Nature of the test: Human pregnane X receptor (PXR) small molecule agonists, qHTS assay (AID 1346982). Note: nearly all actives have a fitted effect of over 35% in size. The essentials:
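Stable HepG2 line reporting PXR-mediated CYP3A4 expression via luciferase. Treatment: 24 hr with compounds in DMSO at 37 C. Detection: ONE-Glo luminescence.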

The target in test [10] is Cytochrome P450 2D6 (Homo sapiens) (UniProt P10635). Nature of the test: Cytochrome P450 Family 2 Subfamily D Member 6 (CYP2D6) small molecule antagonists: luciferase reporter qHTS assay (AID 1671196). For activity change, negative = inhibition: series mostly up to about 120 µM. Note: nearly all actives have a fitted effect of over 50% in size. Note: potency is the fitted concentration of half-maximal effect. Summed up: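 Chemicals tested for interference with CYP2D6 activity; proluciferin substrate, NADPH regeneration, 1 h at room temperature, luminescent detection.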
Chain of Cytochrome P450 2D6 (Homo sapiens) (P10635 whole entry, looked up): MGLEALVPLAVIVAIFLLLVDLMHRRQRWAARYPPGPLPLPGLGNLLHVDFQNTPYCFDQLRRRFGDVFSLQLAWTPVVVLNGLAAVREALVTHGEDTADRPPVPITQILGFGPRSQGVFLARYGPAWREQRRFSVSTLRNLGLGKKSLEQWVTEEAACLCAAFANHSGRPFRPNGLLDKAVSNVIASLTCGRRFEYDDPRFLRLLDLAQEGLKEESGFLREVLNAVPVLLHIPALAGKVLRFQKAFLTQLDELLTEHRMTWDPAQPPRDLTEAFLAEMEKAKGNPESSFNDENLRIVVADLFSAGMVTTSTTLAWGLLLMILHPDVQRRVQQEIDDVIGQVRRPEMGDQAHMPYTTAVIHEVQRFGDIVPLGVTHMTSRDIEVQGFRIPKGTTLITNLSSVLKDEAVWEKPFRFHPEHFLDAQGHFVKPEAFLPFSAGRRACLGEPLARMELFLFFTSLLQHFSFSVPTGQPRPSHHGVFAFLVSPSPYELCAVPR
In test [11] the target is Cytochrome P450 1A2 (Homo sapiens) (UniProt P05177). The experiment in a line: Cytochrome P450 Family 1 Subfamily A Member 2 (CYP1A2) small molecule antagonists: luciferase reporter qHTS assay (AID 1671199). For activity change, negative = inhibition: series mostly up to about 120 µM. Note: nearly all actives have a fitted effect of over 50% in size. Note: potency is the fitted concentration of half-maximal effect. The essentials:
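Read-out is luminescence from luciferin detection reagent (20 min) proportional to CYP1A2 activity; compounds in DMSO preincubated 10 min with enzyme and proluciferin substrate, then NADPH regeneration solution, 1 h, room temperature.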

Test [12] addresses Voltage-gated inwardly rectifying potassium channel KCNH2 (Homo sapiens) (UniProt Q12809). Nature of the test: Human Ether-a-go-go-Related Gene (hERG) channel small molecule antagonists: fluorescence cell-based qHTS assay (AID 1671200).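 Note: hERG-expressing U2OS cells given a thallium stimulus after FluxOR II dye loading; series mostly up to about 77 µM; nearly all actives have a fitted effect of over 50% in size.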 Summed up:
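Thallium served as the potassium surrogate; its influx into dye-loaded U2OS cells carrying the channel was measured by fluorescence over 2 min.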

Test [13] addresses Cytochrome P450 3A4 (Homo sapiens) (UniProt P08684). The experiment in a line: Cytochrome P450 Family 3 Subfamily A Member 4 (CYP3A4) small molecule antagonists: luciferase reporter qHTS assay (AID 1671201). For activity change, negative = inhibition: series mostly up to about 120 µM. Note: nearly all actives have a fitted effect of over 50% in size. Note: potency is the fitted concentration of half-maximal effect. The essentials: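 Relative luminescence units after 20 min with luciferin detection reagent served as read-out. Beforehand, CYP3A4 turned over a proluciferin substrate for 1 h at room temperature with NADPH regeneration, following 10 min compound preincubation.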

Test [14] is described as follows: Human pregnane X receptor (PXR) small molecule agonists, qHTS cell viability counter screen (AID 1346977). Note: nearly all actives have a fitted effect of over 50% in size. Summed up:
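Viability counter screen: CellTiter-Fluor signal in PXR-Luc HepG2 cells, 24hr compound exposure, 37C, 5% CO2.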

The target in test [15] is Cytochrome P450 2C19 (Homo sapiens) (UniProt P33261). Nature of the test: Cytochrome P450 Family 2 Subfamily C Member 19 (CYP2C19) small molecule antagonists: luciferase reporter qHTS assay (AID 1671197). For activity change, negative = inhibition: series mostly up to about 120 µM. Note: nearly all actives have a fitted effect of over 65% in size. Note: potency is the fitted concentration of half-maximal effect. The essentials: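 Quantitative high-throughput screen of the Tox21 library using CYP2C19 with proluciferin substrate. Reaction: NADPH regeneration, 37C, 1 h, after 10 min compound preincubation at room temperature. Readout: luminescence.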
Chain of Cytochrome P450 2C19 (Homo sapiens) (P33261 whole entry, looked up): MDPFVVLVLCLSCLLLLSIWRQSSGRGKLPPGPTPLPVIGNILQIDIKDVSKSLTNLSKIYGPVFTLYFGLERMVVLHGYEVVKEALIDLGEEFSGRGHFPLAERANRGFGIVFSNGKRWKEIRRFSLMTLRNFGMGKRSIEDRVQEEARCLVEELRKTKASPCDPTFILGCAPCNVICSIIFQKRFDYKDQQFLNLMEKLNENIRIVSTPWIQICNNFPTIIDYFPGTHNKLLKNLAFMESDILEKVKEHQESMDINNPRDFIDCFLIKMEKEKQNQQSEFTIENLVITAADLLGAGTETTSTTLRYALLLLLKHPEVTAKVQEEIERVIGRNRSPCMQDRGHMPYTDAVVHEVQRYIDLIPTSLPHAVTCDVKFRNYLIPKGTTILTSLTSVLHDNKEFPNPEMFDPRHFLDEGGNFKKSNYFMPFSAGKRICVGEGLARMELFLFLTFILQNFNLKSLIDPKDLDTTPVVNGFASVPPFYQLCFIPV

Test [16] addresses Cytochrome P450 2C9 (Homo sapiens) (UniProt P11712). Nature of the test: Cytochrome P450 Family 2 Subfamily C Member 9 (CYP2C9) small molecule antagonists: luciferase reporter qHTS assay (AID 1671198). For activity change, negative = inhibition: series mostly up to about 120 µM. Note: nearly all actives have a fitted effect of over 50% in size. Note: potency is the fitted concentration of half-maximal effect. The essentials:
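CYP2C9 activity was measured with a P450-Glo proluciferin substrate. Enzyme–substrate mix was held with compound for 10 min at room temperature, then NADPH regeneration solution was added for 1 h at 37C. Luciferin product was read as luminescence.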

Test [17] addresses Nuclear receptor subfamily 1 group I member 2 (Rattus norvegicus) (UniProt Q9R1A7). Nature of the test: Rat pregnane X receptor (rPXR) activation by small molecules, qHTS assay (AID 1346983). Note: nearly all actives have a fitted effect of over 20% in size. The note with it: rPXR luciferase reporter cells, One-Glo luminescence, 24 h; active compounds read high. Summed up:
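Cell-based rPXR luciferase reporter assay, 2,000 cells per well, rested 5hr at 37 C before compound addition in DMSO, then 24 hr at 37 C. One-Glo reagent was added and luminescence read after 30 min at room temperature.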

Test [18] addresses Nuclear receptor subfamily 1 group I member 2 (Homo sapiens) (UniProt O75469). Nature of the test: CYP3A4 induction through human pregnane X receptor (PXR) by small molecules, qHTS assay (AID 1346984). Note: nearly all actives have a fitted effect of over 40% in size. Summed up: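 After 24 h at 37C with compound, DPX-2 cells (HepG2, co-transfected PXR response element and CYP3A4 promoter-luciferase) got 3uM final P450-Glo Luciferin-IPA for 3 h; One-Glo luminescence followed.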

The target is the same in test [19]. Nature of the test: Human pregnane X receptor (PXR) activation by small molecules, qHTS assay (AID 1346985). Note: nearly all actives have a fitted effect of over 40% in size. Summed up: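 DPX-2 cells (HepG2 co-transfected with a PXR response element and a CYP3A4-promoter luciferase construct) were seeded at 2,000 per well, rested 5 hr at 37C, then exposed to DMSO-dissolved compounds for 24 hr. Activation was read as luciferase luminescence.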
% is set by controls: 0 for no effect and ±100 for the full control effect.

Chain of Cytochrome P450 1A2 (Homo sapiens) (P05177 whole entry, looked up): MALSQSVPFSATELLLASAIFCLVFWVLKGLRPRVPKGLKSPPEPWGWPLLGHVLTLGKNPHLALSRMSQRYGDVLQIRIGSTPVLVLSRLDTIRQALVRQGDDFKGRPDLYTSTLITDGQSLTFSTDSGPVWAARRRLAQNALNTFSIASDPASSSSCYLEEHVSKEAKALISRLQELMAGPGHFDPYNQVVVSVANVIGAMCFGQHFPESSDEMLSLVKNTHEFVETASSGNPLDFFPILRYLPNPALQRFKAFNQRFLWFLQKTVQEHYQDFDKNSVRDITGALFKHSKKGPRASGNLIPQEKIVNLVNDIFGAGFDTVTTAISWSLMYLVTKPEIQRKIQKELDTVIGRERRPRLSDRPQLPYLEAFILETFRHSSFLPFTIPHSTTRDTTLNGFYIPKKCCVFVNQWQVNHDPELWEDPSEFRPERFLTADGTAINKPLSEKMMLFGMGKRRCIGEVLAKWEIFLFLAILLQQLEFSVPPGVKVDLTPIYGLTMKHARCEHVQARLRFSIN
Chain of Voltage-gated inwardly rectifying potassium channel KCNH2 (Homo sapiens) (Q12809 whole entry, looked up): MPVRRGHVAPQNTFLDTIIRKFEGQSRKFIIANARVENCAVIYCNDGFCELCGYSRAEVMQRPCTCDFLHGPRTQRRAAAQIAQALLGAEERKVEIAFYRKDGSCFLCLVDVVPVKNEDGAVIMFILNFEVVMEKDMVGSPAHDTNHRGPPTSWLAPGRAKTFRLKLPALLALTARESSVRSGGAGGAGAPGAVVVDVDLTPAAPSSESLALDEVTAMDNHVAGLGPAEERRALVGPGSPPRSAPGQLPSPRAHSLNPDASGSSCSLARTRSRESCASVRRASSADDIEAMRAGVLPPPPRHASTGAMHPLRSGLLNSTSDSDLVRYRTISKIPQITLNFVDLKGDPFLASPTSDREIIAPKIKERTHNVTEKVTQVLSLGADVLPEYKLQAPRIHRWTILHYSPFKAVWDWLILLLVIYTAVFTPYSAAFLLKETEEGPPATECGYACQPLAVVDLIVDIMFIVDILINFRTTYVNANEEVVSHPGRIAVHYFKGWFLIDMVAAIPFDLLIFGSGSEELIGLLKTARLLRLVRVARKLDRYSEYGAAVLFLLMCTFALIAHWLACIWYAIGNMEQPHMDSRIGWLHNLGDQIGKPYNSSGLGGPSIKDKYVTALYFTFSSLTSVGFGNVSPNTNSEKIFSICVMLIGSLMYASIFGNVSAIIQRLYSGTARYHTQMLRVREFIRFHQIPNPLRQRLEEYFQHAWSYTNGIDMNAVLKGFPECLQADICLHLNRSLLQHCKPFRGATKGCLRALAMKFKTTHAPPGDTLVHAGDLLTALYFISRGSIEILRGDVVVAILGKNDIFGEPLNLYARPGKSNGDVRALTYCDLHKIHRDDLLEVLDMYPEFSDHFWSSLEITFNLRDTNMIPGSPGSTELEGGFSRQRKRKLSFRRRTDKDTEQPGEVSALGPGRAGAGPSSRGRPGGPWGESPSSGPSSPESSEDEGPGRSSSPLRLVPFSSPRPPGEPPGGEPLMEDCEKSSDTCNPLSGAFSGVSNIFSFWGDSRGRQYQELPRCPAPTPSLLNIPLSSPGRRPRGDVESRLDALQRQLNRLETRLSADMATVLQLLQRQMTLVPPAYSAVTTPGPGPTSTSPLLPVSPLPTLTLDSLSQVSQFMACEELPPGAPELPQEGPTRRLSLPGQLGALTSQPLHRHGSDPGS
Chain of Cytochrome P450 2C9 (Homo sapiens) (P11712 whole entry, looked up): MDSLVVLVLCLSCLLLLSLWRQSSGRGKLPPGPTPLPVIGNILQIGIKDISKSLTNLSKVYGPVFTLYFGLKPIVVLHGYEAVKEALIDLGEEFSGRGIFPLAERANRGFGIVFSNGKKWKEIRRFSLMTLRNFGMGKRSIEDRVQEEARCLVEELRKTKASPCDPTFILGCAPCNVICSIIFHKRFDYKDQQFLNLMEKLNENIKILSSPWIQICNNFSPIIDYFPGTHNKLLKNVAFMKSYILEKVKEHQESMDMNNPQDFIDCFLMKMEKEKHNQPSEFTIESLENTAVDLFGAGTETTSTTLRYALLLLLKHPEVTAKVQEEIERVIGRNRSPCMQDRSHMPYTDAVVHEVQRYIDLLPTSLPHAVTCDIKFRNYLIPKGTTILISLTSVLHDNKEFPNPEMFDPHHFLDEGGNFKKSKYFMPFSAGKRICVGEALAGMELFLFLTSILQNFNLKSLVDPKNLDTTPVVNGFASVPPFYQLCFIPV
Chain of Cytochrome P450 3A4 (Homo sapiens) (P08684 whole entry, looked up): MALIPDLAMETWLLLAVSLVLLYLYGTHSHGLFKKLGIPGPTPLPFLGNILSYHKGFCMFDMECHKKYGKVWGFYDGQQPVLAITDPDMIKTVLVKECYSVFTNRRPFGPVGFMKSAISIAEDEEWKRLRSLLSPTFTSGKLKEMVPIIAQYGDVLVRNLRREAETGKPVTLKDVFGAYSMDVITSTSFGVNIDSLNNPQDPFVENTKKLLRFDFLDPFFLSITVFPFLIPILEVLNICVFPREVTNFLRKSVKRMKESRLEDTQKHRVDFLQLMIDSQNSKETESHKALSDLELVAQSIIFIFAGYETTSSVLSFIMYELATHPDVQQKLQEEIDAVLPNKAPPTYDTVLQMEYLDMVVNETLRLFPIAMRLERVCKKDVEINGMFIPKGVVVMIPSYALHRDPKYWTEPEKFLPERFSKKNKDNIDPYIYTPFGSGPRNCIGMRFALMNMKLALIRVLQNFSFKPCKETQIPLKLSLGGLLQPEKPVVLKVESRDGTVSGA
Chain of Nuclear receptor subfamily 1 group I member 2 (Rattus norvegicus) (Q9R1A7 whole entry, looked up): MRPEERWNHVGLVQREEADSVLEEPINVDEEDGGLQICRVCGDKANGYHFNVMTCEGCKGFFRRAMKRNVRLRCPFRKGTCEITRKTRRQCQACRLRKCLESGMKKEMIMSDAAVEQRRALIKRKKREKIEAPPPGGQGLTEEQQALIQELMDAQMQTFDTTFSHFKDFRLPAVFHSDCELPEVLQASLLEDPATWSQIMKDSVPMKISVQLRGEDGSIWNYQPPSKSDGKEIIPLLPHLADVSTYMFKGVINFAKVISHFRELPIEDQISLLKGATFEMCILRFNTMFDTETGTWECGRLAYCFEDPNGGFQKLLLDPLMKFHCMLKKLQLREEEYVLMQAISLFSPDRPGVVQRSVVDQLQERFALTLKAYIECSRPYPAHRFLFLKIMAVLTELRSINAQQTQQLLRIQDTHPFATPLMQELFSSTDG
Chain of Thyrotropin-releasing hormone receptor (Homo sapiens) (P34981 whole entry, looked up): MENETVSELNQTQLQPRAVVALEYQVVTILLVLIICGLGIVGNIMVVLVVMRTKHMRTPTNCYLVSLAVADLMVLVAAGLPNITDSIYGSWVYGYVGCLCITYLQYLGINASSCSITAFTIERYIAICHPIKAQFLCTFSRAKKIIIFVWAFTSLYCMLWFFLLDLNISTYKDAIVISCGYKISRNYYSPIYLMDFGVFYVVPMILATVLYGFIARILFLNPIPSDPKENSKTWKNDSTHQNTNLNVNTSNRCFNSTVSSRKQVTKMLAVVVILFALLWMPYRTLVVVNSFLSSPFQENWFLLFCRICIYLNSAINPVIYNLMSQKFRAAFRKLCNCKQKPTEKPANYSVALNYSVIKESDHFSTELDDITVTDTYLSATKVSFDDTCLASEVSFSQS
Chain of Nuclear receptor subfamily 1 group I member 2 (Homo sapiens) (O75469 whole entry, looked up): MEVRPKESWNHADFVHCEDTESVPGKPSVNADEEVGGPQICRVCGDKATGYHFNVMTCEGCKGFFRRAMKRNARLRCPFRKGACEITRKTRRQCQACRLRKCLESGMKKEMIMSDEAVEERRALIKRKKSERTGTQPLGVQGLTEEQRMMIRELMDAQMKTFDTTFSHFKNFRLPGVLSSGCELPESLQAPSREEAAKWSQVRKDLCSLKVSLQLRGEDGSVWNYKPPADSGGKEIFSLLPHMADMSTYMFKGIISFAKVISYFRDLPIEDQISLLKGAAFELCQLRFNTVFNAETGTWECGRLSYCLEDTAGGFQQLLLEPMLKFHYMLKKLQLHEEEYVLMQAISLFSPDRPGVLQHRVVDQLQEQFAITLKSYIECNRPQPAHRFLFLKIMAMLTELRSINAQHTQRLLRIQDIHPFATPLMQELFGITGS

`CC(=O)CCc1ccc(OC(C)=O)cc1`: the outcome in test [1], in [2], in [3], in test [4], in test [5] and in test [7] was inactive. Also, the call in test [8] was inactive. The Potency result in [6], in test [9], in test [10], in test [12] and in [13] was “inactive” in each case. The Potency in test [11] is 31.7 µM (active).
In the case of `CC(=O)CCC1=C(C)CCCC1(C)C`, the result in test [1], in test [2], in [3], in test [4], in [14] and in test [5] was inactive. Moreover, in [7], the result was inactive. Besides, the Potency entry in test [9], in test [10] and in test [12] was “inactive” in each case. Moreover, the Potency in [15] was 35.6 µM (active); in test [16] it was 31.7 µM (active); in [11], 39.9 µM (active); in test [13], 10 µM (active).
Regarding `CC(C)Cn1cnc2c1c(=O)n(C)c(=O)n2C`, the result in test [1], in test [2], in [3], in test [4], in test [5] and in test [7] was inactive. Besides, the result in test [8] was inactive. Moreover, the Potency result in test [6], in [9], in [18], in test [19], in [10] and in test [15] was “inactive” throughout. Besides, the Potency result in test [16], in [12] and in test [13] was “inactive” each time. Moreover, in [17], the max activation is 0.329%. Also, in test [11], the Potency is 15.5 µM (active).
Turning to `CC1(C)[C@H]2CC[C@](C)(C2)[C@H]1O`, the call in [1], in [2], in test [3], in test [14], in test [5] and in test [7] was inactive. In addition, in test [8], the result was inactive. The Potency result in [6], in [9], in [10], in test [15], in [16] and in test [11] was “inactive” throughout. Besides, the Potency result in test [13] was “inactive”.
On to `O=NN(CCCl)C(=O)NC1CCCCC1`, for which the result in test [1], in test [2], in [3], in [14], in [5] and in test [7] was inactive. Further, the outcome in test [8] was inactive. Further, the Potency entry in test [6], in [9], in [18], in [19], in test [10] and in [15] was “inactive” in each case. Moreover, the Potency entry in [16], in test [11] and in test [13] was “inactive” each time. In addition, the max activation in test [17] was -2.8%.
For the compound `COc1cc2c(cc1OC)C(=O)C(CC1CCN(Cc3ccccc3)CC1)C2` (stereo not drawn), the outcome in test [1], in test [2], in test [3], in test [4], in [5] and in test [7] was inactive. The compound was called inactive in test [8]. In addition, the Potency result in test [6] and in test [9] was “inactive” in each case. Besides, in test [17], the max activation is -1.76%.
Turning to `C/C=C(\C)C(=O)OCCc1ccccc1`, the compound was called inactive in test [1], in test [2], in [3], in test [4], in test [14] and in [5]. Further, the outcome in [7] and in test [8] was inactive. Moreover, the Potency entry in test [9], in test [12] and in [13] was “inactive” each time. Also, the Potency in [11] is 39.9 µM (active).
On to `CCC(C)C(C)=O` (stereo not drawn), for which the compound was classed as inactive in test [1], in [2], in test [3], in test [4], in test [14] and in test [5]. For the same compound, the compound was classed as inactive in test [7] and in [8]. Further, the Potency entry in test [9], in test [16], in test [12] and in test [13] was “inactive” in each case. For the same compound, the Potency in test [10] is 34.8 µM (active).
Regarding `CCCCCCCCCCCCCCCCCCOCCO`, the activity change, negative = cytotoxicity in test [1] was -6.94% [at 15.8 µM]; in test [6], -0.155% [at 19 µM]; in test [8], 7.52% [at 19 µM]. Besides, the activation was -0.657% [at 15.8 µM] in test [2], -0.279% [at 11.8 µM] in test [4] and 0.259% [at 19 µM] in test [9]. In addition, the activity, negative = inhibition in [3] is 2.83% [at 10.5 µM]. For the same compound, the caspase activation in test [5] is 0.0407% [at 19 µM]. The activity change, negative = inhibition in test [10] is -7.3% [at 23.6 µM]; in [15], 7.26% [at 23.6 µM]; in test [16] it was -10.3% [at 23.6 µM]; in [13], 11.9% [at 23.6 µM]. For the same compound, in [11], the Potency is 7.12 µM (active).
Consider `CC(C)c1ccc(C=O)cc1`, for which the result in [1], in test [2], in [3], in test [4], in test [14] and in [5] was inactive. Besides, the compound was classed as inactive in [7] and in [8]. Also, the Potency result in [9], in test [15], in [16], in [11], in test [12] and in test [13] was “inactive” each time.

Source of the values: PubChem BioAssay (Tox21).
